Measurements from PubChem BioAssay.
Calls of active or inactive are those of the source.

Assays:
Albumin (Bos taurus) = Albumin (Bos taurus) (UniProt P02769); assay: bovine serum albumin binders on microarray, profiling panel, artefact control for SMM control protein annotation, biochemical, small-molecule microarray, Alexa647 label, 635/667 nm fluorescence (AID 1118); details: BSA-A647 binding, fluorescence 635 nm, higher = more signal;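 note: score merges 667 nm emission intensity and signal-to-noise per printed compound spot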
[1] = small-molecule microarray binders of probe aXIP, primary screen, biochemical, NeuroSMM set, 635/667 nm fluorescence (AID 1119); details: higher = more signal, called active from +8 up or from −8 down;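 note: probe is the protein aXip251-270 applied at 1 µg/mL to compound-printed slides; binding of probe to printed compounds measured as 667 nm fluorescence plus signal to noise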
[2] = small-molecule binders of probe aNOTCH3, primary screen, biochemical, small-molecule microarray, 635/667 nm fluorescence (AID 1120); details: higher = more signal;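 note: probe is a biotin-tagged antibody raised against NOTCH3 rather than NOTCH3 protein; score merges spot fluorescence near 667 nm with spot signal to noise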
[3] = small-molecule binders of probe aNOTCH2, primary screen, biochemical, small-molecule microarray, 635/667 nm fluorescence (AID 1121); details: higher = more signal;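 note: score merges feature fluorescence read at 667 nm with its signal to noise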
[4] = molecular target: Carbonic anhydrase 2 (Homo sapiens) (UniProt P00918); assay: CAII small-molecule binders, profiling panel, biochemical, small-molecule microarray, Alexa647-labelled CAII (AID 1122); details: CAII-A647 binding fluorescence, higher = more signal
[5] = COS7 lysate on small-molecule microarray, probe aHis, 635 nm (AID 1123); details: COS7 cell lysate, fluorescence, higher = more signal;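 note: z-score combines 667nm fluorescence intensity with signal-to-noise per printed compound spot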
[6] = compound binding in COS7 lysate, probe aLAP1, primary screen, cell lysate, small-molecule microarray (AID 1124); details: probe aLAP1, fluorescence, higher = more signal;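 note: lysate comes from COS7 cells expressing LAP1 and is applied at 0.3 µg/mL; score merges spot fluorescence near 667 nm with signal-to-noise over triplicate slides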
Sam68 (KHDRBS1) = assay: Sam68 small-molecule binders, primary screen, biochemical, small-molecule microarray, 635 nm fluorescence (AID 1125); details: small-molecule microarray binding, higher = more signal;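 note: score merges 667 nm channel intensity with signal to noise over triplicate slides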
[7] = tested on: Chordin-like protein 2 (CHRDL2); assay: CHRDL2 small-molecule binders, primary screen, biochemical, small-molecule microarray, 635 nm fluorescence (AID 1126); details: small-molecule microarray binding, fluorescence 635 nm; higher = more signal;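 note: printed compound slides probed with Chrdl2 protein at 4 µg/mL for 1 h at 4 C; score merges 667 nm emission intensity with signal to noise over three replicate slides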
[8] = molecular target: Concanavalin-A (Canavalia ensiformis) (UniProt P02866); assay: ConA small-molecule binders, primary screen, artefact control for SMM control protein annotation, biochemical, small-molecule microarray, Alexa647 label, 635 nm (AID 1127); details: ConA-A647 binding fluorescence, higher = more signal;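 note: z combines 667 nm emission intensity with signal-to-noise across three replicate slides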
Sequence of Concanavalin-A (Canavalia ensiformis) (P02866 whole entry, looked up): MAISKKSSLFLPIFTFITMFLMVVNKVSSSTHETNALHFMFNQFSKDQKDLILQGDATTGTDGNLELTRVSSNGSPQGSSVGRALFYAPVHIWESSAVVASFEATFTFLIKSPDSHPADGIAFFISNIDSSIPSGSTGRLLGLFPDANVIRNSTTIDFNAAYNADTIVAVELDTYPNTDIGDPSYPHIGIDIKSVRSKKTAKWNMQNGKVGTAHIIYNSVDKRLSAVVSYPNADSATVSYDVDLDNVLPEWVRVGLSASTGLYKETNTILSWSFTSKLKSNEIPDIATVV

Sequence of Albumin (Bos taurus) (P02769 whole entry, looked up): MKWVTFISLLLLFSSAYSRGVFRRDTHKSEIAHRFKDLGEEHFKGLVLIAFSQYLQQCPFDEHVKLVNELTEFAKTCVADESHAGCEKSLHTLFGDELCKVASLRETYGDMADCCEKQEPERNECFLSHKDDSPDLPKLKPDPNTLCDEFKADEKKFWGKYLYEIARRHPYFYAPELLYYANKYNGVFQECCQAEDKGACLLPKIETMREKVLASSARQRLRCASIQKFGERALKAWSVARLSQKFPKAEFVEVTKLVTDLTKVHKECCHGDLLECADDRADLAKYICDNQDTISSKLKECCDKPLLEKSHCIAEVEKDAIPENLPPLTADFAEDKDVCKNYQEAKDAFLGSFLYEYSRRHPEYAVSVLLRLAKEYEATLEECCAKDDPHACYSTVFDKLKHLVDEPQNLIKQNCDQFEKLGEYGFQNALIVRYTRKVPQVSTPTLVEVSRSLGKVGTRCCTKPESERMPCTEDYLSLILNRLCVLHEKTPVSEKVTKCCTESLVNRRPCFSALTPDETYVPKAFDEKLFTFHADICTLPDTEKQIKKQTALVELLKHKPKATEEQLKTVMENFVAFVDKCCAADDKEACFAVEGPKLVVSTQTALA

Row | SMILES | composite z-score (Albumin (Bos taurus)) | composite Z-score [1] | composite z-score [2] | composite z-score [3] | composite z-score [4] | composite z-score [5] | composite z-score [6] | composite z-score (Sam68 (KHDRBS1)) | composite z-score [7] | composite z-score [8]
1 | O=c1cccc(CCc2ccccc2)o1 | -0.284 | 0.338 (inactive) | -0.301 | -0.0986 | 0.731 | 0.89 | -0.397 | 0.854 | 0.146 | 0.283
2 | O=C(OCCF)C1=CCC(c2cccc(Cl)c2)O1 (stereo not given) | 0.374 | 0.13 (inactive) | -0.191 | -0.199 | 0.593 | 0.751 | 0.142 | 0.748 | -0.165 | 0.532
3 | C[N+](C)(C)CCCCCCNC(=O)[C@H]1C[C@H]2C(=O)N3CCC[C@H]3C(=O)N2[C@H]1c1ccc(O)cc1 | -0.608 | 0.287 (inactive) | 0.0039 | -0.107 | 0.5 | 1.73 | -0.379 | 0.485 | 0.472 | 0.709
4 | COc1cc(C(O)C2C=CC3C(=O)N(c4ccccc4)C(=O)C3N2Nc2ccc(C#N)cc2)cc(OC)c1OC (stereo not given) | 1.01 | 0.0402 (inactive) | 0.178 | 0.135 | 0.883 | 3.23 | 1.26 | 1.32 | -1.05 | 1.21
5 | CCCCC=C[C@@H](NC(=O)c1cccs1)c1ccccc1 | 0.84 | -0.544 (inactive) | 0.0435 | -0.0116 | 0.251 | 1.35 | 0.369 | 0.839 | -0.406 | 0.499
6 | COc1cccc(C(=O)O[C@H]2CC[C@]3(C)C4=C(CCC3C2(C)C)[C@]2(C)CC[C@H]([C@H](C)CCCC(C)C)[C@@]2(C)CC4)c1 (stereo not given in full) | 0.111 | -0.424 (inactive) | -0.0414 | -0.132 | 0.202 | 0.279 | -0.147 | 0.166 | 0.585 | 0.254
7 | COCCOC(=O)N1C(=O)[C@@]2(c3cc(C#CC4(O)CCCCCC4)ccc31)[C@H](C(=O)N1CCCCCCC1)[C@H]1C(=O)O[C@H](c3ccccc3)[C@H](c3ccccc3)N1[C@@H]2c1ccccc1OCCO | 0.155 | 0.176 (inactive) | 0.922 | 0.191 | 0.452 | 2.83 | 0.542 | 1.33 | 1.09 | 0.827
8 | C=CCOC(=O)[C@H]1[C@@H]2C(=O)O[C@@H](c3ccccc3)[C@@H](c3ccccc3)N2[C@@H](c2ccc(OCCOC(=O)[C@@H]3C[C@@H]4C(=O)N5CCC[C@H]5C(=O)N4[C@@H]3c3ccc(O)cc3)cc2)[C@]12C(=O)Nc1ccccc12 | -0.854 | 0.0088 (inactive) | 0.299 | -0.104 | 0.268 | 1.36 | 0.261 | 1.33 | 1.03 | 0.93
9 | O=c1oc(-c2ccccc2)nc2cc(Br)ccc12 | -0.163 | -0.12 (inactive) | -0.0647 | -0.0984 | -0.0912 | 0.704 | 0.107 | 0.0872 | 0.875 | 0.666
10 | Cc1ccc(S[C@]2(C(=O)NC3CC3)CC(=O)N(C3CCCCC3)[C@@H]2c2ccc(CO)cc2I)cc1 | 0.599 | -0.186 (inactive) | 0.0426 | -0.123 | 0.408 | 1.31 | 0.396 | 1.28 | 0.0261 | 0.896
11 | COC(=O)[C@@]1(Cc2ccc(F)cc2)[C@H]2c3cc(C(=O)N(C)C)n(CCc4ccccn4)c3C[C@H]2CN1C(=O)c1ccccc1 | -0.0737 | 0.004 (inactive) | 1 | 0.2 | 0.827 | 2.75 | 0.52 | 1.29 | -0.464 | 0.542
12 | C=C(CCCC)C(=O)CC[C@H](OC(=O)c1cccnc1)c1cccc(OCCO)c1 | -0.39 | 0.087 (inactive) | -0.0242 | -0.14 | 0.771 | -0.112 | 0.0948 | 0.269 | 0.225 | -0.106
13 | C=CCNC(=O)[C@H]1[C@@H]2C(=O)O[C@@H](c3ccccc3)[C@@H](c3ccccc3)N2[C@@H](c2ccc(O)cc2)[C@]12C(=O)N(C(=O)OCCOC)c1ccc(C#CCCO)cc12 | 0.534 | -0.228 (inactive) | -0.155 | -0.0942 | 0.701 | 2.1 | 0.881 | 1.08 | -0.445 | 0.903
14 | CCCCC(CC)C(O)C1C=CC2C(=O)N(c3ccccc3)C(=O)C2N1Nc1ccccc1 (stereo not given) | 0.83 | 0.392 (inactive) | 0.206 | -0.122 | 0.665 | 2.28 | 0.297 | 0.883 | -0.804 | 0.964
15 | CC(C)(C)N1CC=CC23O[C@@H]4/C=C\CCCOC(=O)C4[C@H]2C(=O)N(CCO)[C@@H]3C1=O (stereo not given in full) | 0.268 | 0.103 (inactive) | -0.36 | -0.204 | 0.872 | 0.575 | 0.29 | -0.13 | -0.0702 | -0.0702
